In PubChem BioAssay AID710 (SRMLSC, 2007) one finds growth inhibition data, which are given here for 83 molecules.

Structures are written as SMILES. In all, about 98,000 compounds went through this assay and about 150 (0.15%) were called active.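 Rule for the calls: active = growth inhibition above about 50% at one test dose (limit read from the data); inactive = the rest.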 The list comes from a sample in which actives are over-represented; it also holds similar structures and randomly drawn compounds.

This test can be described thus: antibacterial activity against E. coli BW25113 – strain BW25113, expanded library, OD600, primary screen (AID 710).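 Note: growth measured after 20 h incubation at 37 °C.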 The following applies: OD600 absorbance, at 100 µM, stronger effect = higher value.
For `CSC1=N/C(=C\c2ccc3c(c2)OCO3)C(=O)S1`, the growth inhibition is -11% (inactive).

Take `Cc1ccc(OCC(=O)Nn2cnc3ccccc32)cc1`: the growth inhibition was 5% (inactive).

`CC(=O)N1CCN(C(=O)Nc2cccc(C(F)(F)F)c2)CC1`: the growth inhibition is 17% (inactive).

On to `COC(=O)CNS(=O)(=O)c1ccc(Cc2ccc(S(=O)(=O)NCC(=O)OC)cc2)cc1`, for which the growth inhibition is 50% (active).

In the case of `Cc1cc(NC(=O)CS(=O)(=O)c2cn(C)c3ccccc23)no1`, the growth inhibition is 0% (inactive).

As to `CC(C)NC(=O)C(=O)N/N=C/c1ccco1`, the growth inhibition was 0% (inactive).

Consider `CCc1nnc(NC(=O)CCC(=O)NCc2ccccc2OC)s1`, for which the growth inhibition is -2% (inactive).

In the case of `O=C(CC12CC3CC(CC(C3)C1)C2)Nc1ccc2c(c1)COC2=O`, the growth inhibition is -1% (inactive).

For the molecule `COC(=O)c1ccccc1Oc1c(F)c(F)nc(N2CCOCC2)c1F`, the growth inhibition is 7% (inactive).

As for `C=CCN(C(=O)Cn1ncc2c1-c1cc(C)ccc1OC2)c1ccccc1`, the growth inhibition was 5% (inactive).

Consider `CC(=O)Nc1ccc(N2C(=O)CCC2=O)cc1C`, for which the growth inhibition is 0% (inactive).

Regarding `O=c1c2ccccc2c(-c2ccc(Br)cc2)nn1Cc1ccccc1`, the growth inhibition is -14% (inactive).

For the molecule `Cc1nonc1NC(=O)c1ccccc1Br`, the growth inhibition was -2% (inactive).

As to `CC(C)(C)c1cc2cccnc2n1Cc1ccccc1`, the growth inhibition was 9% (inactive).

On to `Cc1nn(C)c(Oc2ccc(Cl)cc2)c1C=O`, for which the growth inhibition was -1% (inactive).

`CCCCn1c(=S)[nH]c2cc(S(=O)(=O)N3CCCCC3)ccc21`: the growth inhibition was 2% (inactive).

Turning to `Cc1ccc(-n2nc3ccc(NC(=O)/C=C/c4ccco4)cc3n2)cc1C`, the growth inhibition is -1% (inactive).

With `Cc1ccccc1OC/C(O)=C(\C#N)c1nc2ccccc2[nH]1`, the growth inhibition is -10% (inactive).

On to `CC(Sc1nnc(Cc2ccc([N+](=O)[O-])cc2)o1)C(N)=O` (stereo not drawn), for which the growth inhibition was 2% (inactive).

On to `CCn1c(/C=C/c2ccc([N+](=O)[O-])o2)nc2ccccc2c1=O`, for which the growth inhibition was 6% (inactive).

For `CSc1ccccc1C(=O)Nc1cccc(C(C)=O)c1`, the growth inhibition is -4% (inactive).

Turning to `CSCCC(C(=O)NC1=NCCS1)N1C(=O)c2ccccc2C1=O` (stereo not drawn), the growth inhibition was -1% (inactive).

As to `CN=C1S/C(=C\c2ccc(Sc3ccc(Cl)cc3)o2)C(=O)N1C`, the growth inhibition was -20% (inactive).

Turning to `Cc1ccc(-c2nnc(-n3nnc4ccccc43)c3ccccc23)cc1`, the growth inhibition is -7% (inactive).

Consider `CCOc1ccccc1NC(=O)C12CC3CC(C1)CC(c1ccc(C)cc1)(C3)C2`, for which the growth inhibition is -16% (inactive).

Take `COC(=O)c1ccc(CSc2nc3cc(Cl)ccc3o2)cc1`: the growth inhibition is -5% (inactive).

`COc1ccccc1NC(=O)c1ccc2nc(N3C(=O)CCC3=O)sc2c1`: the growth inhibition was 0% (inactive).

As for `O=C(Nc1cccc(Cl)c1)Nc1nnc(-c2ccccc2)o1`, the growth inhibition was 2% (inactive).

In the case of `COc1ccc(C(C#N)Nc2ccc(C)cc2)cc1` (stereo not drawn), the growth inhibition is 3% (inactive).

Consider `O/N=C1\CC2(Cc3nonc31)OCCO2`, for which the growth inhibition was -4% (inactive).

For the molecule `COc1ccc(C(C#N)Nc2ccccc2C)cc1` (stereo not drawn), the growth inhibition is 5% (inactive).

On to `CCSc1nc(-c2ccc(OC)cc2)cc(-c2ccc(OC)cc2)c1C#N`, for which the growth inhibition is -14% (inactive).

Regarding `CCOC(=O)CSc1ncc(-c2cccc(Cl)c2)cn1`, the growth inhibition is 2% (inactive).

On to `C=CCn1c(-c2ccc3[nH]c(C)c(C)c3c2)n[nH]c1=S`, for which the growth inhibition was 2% (inactive).

As to `O=c1[nH]n(-c2cccc(Cl)c2)c2ncccc12`, the growth inhibition is -6% (inactive).

For the molecule `Cc1ccc(Oc2ccc3c(c2)C(=O)N(c2cccc4cccnc24)C3=O)cc1`, the growth inhibition is 3% (inactive).

With `Brc1ccc(OCCn2ccnc2)cc1`, the growth inhibition is 55% (active).

For `CSc1ccc(C#N)cc1NC(=O)c1cccc(Cl)c1`, the growth inhibition was -8% (inactive).

As for `N=c1ccn(CC(=O)NC(N)=O)c2ccccc12`, the growth inhibition is -4% (inactive).

In the case of `COC(=O)C(NC(=O)c1ccc(OC)cc1)(Nc1ncc(S(=O)(=O)c2ccc([N+](=O)[O-])cc2)s1)C(F)(F)F` (stereo not drawn), the growth inhibition is -3% (inactive).

On to `Cc1ccc(NC(=S)NC2CCCC2)cc1`, for which the growth inhibition was 10% (inactive).

As to `COC(=O)c1ccc(NC(=O)c2ccccc2NS(=O)(=O)c2ccccc2)cc1`, the growth inhibition is 4% (inactive).

`Cc1cc(C)c2cc(CN(Cc3nnnn3Cc3ccc(F)cc3)C3CCCC3)c(=O)[nH]c2c1`: the growth inhibition was -11% (inactive).

In the case of `N#C/C(=C(/O)COc1cccc2ccccc12)c1nc2ccccc2[nH]1`, the growth inhibition was -8% (inactive).

In the case of `CCOc1ccc(S(=O)(=O)Nc2nc3cc(OC)ccc3s2)cc1`, the growth inhibition is -6% (inactive).

Consider `Cc1ccc(NC(=S)NC(=O)c2ccc(-c3ccccc3)cc2)c(C)c1`, for which the growth inhibition is -9% (inactive).

As to `O=C(NCc1cccnc1)c1cccnc1Sc1ccc(Cl)cc1`, the growth inhibition was 10% (inactive).

For the molecule `Cc1ccc(S(=O)(=O)N(CC(=O)N/N=C/c2ccc(F)cc2)c2cccc3cccnc23)cc1`, the growth inhibition was -18% (inactive).

As for `C=CCOC(=O)C1=C(C)NC(SCC(=O)OCC)=C(C#N)C1c1ccc(C)cc1` (stereo not drawn), the growth inhibition is -10% (inactive).

In the case of `Cc1ccc(CNC(=O)C2CC(c3ccccc3[N+](=O)[O-])=NO2)o1` (stereo not drawn), the growth inhibition was 0% (inactive).

Turning to `Cc1ccc(-c2nc3ccccc3[nH]2)cc1NC(=O)c1sc2ccccc2c1Cl`, the growth inhibition was -18% (inactive).

For `Cc1ccc(Sc2cc(N3CCOCC3)nc(-c3ccccc3)n2)cc1`, the growth inhibition was -9% (inactive).

As to `Cc1nnc(NC(=O)Nc2ccc(Cl)c(Cl)c2)s1`, the growth inhibition was -9% (inactive).

Take `C=CCn1c(SCC(=O)c2ccc(Br)cc2)nnc1C(C)NC(=O)Cc1ccc(OC)cc1` (stereo not drawn): the growth inhibition was 4% (inactive).

Consider `CCC(=O)N(Cc1ccccc1)c1ccccn1`, for which the growth inhibition was -3% (inactive).

`OC(COc1ccc2c(c1)CCC2)CN1CCN(c2cccc(Cl)c2)CC1` (stereo not drawn): the growth inhibition is 0% (inactive).

For `COC(=O)CNC(c1ccccc1Cl)c1cc(Br)ccc1NC(=O)CCN1CCOCC1` (stereo not drawn), the growth inhibition was -3% (inactive).

`CCC1CCCCN1CCCNC(=O)C1CCC(Cn2c(=O)[nH]c3ccccc3c2=O)CC1` (stereo not drawn): the growth inhibition is 4% (inactive).

With `CSc1ccccc1NC(=O)c1cc(C2CC2)on1`, the growth inhibition was 6% (inactive).

`Cc1ccc(S(=O)(=O)N2CCC(C(=O)NCC3CCCO3)CC2)cc1` (stereo not drawn): the growth inhibition was -7% (inactive).

Regarding `CCOC(=O)c1nc(C)n(-c2ccc(Cl)cc2Cl)n1`, the growth inhibition was 8% (inactive).

Take `CCOc1ccc(OCC)c(-c2c(=O)n(OCc3ccc(Cl)cc3)c3ccccc3[n+]2[O-])c1`: the growth inhibition is -15% (inactive).

Take `O=C(N/N=C/C=C/c1ccccc1)C1CC1(c1ccccc1)c1ccccc1` (stereo not drawn): the growth inhibition is -15% (inactive).

On to `CC(C)(C)Cc1nnc(NC(=O)c2cc(-c3ccccc3)nc3ccccc23)s1`, for which the growth inhibition is -12% (inactive).

`CN(Cc1nc2ccccc2c(=O)[nH]1)Cc1cc(=O)oc2ccc3ccccc3c12`: the growth inhibition was -4% (inactive).

With `CCOc1ccc(S(=O)(=O)Nc2ccc(S(=O)(=O)Nc3cc(OC)ccc3OC)cc2)cc1`, the growth inhibition was -6% (inactive).

For `COc1cc(/C=C2\SC(=S)N(Nc3ncc(C(F)(F)F)cc3Cl)C2=O)cc(OC)c1OC`, the growth inhibition is -7% (inactive).

For `CC1CC(C)CN(C/C=C/c2ccccc2[N+](=O)[O-])C1` (stereo not drawn), the growth inhibition is -1% (inactive).

In the case of `CN(C(=O)CC(NC(=O)c1ccccc1)(c1ccccc1)c1ccccc1)c1ccccc1`, the growth inhibition is -17% (inactive).

On to `CCCCCOC(=O)c1ccc(N2C(=O)C3C4C=CC(C4)C3C2=O)cc1` (stereo not drawn), for which the growth inhibition is -5% (inactive).

Take `Cc1ccc(CNC(=O)COc2ccc(S(=O)(=O)NC(C)C)cc2)cc1`: the growth inhibition is 0% (inactive).

On to `Clc1ccc(-c2nnc(-c3ccccc3)nc2N2CCSCC2)cc1`, for which the growth inhibition is -24% (inactive).

Regarding `COC(=O)c1sc2ncccc2c1OCc1ccc(Cl)cc1Cl`, the growth inhibition is -14% (inactive).

In the case of `CCOC(=O)c1nn(-c2cccc(C)c2)cc1C(=O)c1ccccc1`, the growth inhibition was 5% (inactive).

As to `CCn1c(Cc2cccs2)nnc1SCC(=O)c1ccc(C)cc1`, the growth inhibition is -2% (inactive).

With `COc1cccc(NC(=O)c2nn(C34CC5CC(CC(C5)C3)C4)cc2[N+](=O)[O-])c1`, the growth inhibition is -6% (inactive).

Regarding `CCOC(=O)CN(Cc1ccc(OC)c(OC)c1)S(=O)(=O)c1ccc(OC)cc1`, the growth inhibition was 0% (inactive).

As to `COc1ccc(-c2cn(-c3ccc(C)cc3)c(=O)n2CC(=O)Nc2ccc(OC)c(OC)c2)cc1`, the growth inhibition was -4% (inactive).

Regarding `Cc1cccn2c(=O)c(/C=C(\C#N)S(=O)(=O)c3ccc(Cl)cc3)c(N3CCC(C(N)=O)CC3)nc12`, the growth inhibition was 0% (inactive).

For `CCOC(=O)C(=CNc1cccc(C)n1)C(=O)OCC`, the growth inhibition is -6% (inactive).

In the case of `CCNc1nc(N)nc(-c2cc(Cl)ccc2OC)n1`, the growth inhibition is 4% (inactive).

In the case of `Cc1n[nH]c(=S)n1/N=C/c1ccc(Br)o1`, the growth inhibition was -6% (inactive).

As to `CCCCNC(=O)OC(C)CNC(=O)OC` (stereo not drawn), the growth inhibition was 10% (inactive).
